The text below walks through data of PubChem BioAssay (EPA / NIEHS).

Assay [1] can be described thus: TOX21_p53_BLA_p4_viability: Viability Assessment in the Tox21 HCT-116 p53 Agonism Beta-lactamase Assay, Phase 4 (AID 2283597).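 Note: hits lower the luminescence signal meaning cytotoxicity.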 The procedure, abridged: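 Cells plated, 5 h pre-incubation; DMSO compounds pinned (217-fold dilution); 16 h, 37C/5% CO2; CCF4-AM 2 h RT; CellTiter-Glo 30 min RT; luminescence read.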
Assay [2] in a line: TOX21_p53_BLA_p5_viability: Viability Assessment in the Tox21 HCT-116 p53 Agonism Beta-lactamase Assay, Phase 5 (AID 2283600). A digest of the protocol:
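4000 cells/well; 5 h pre-incubation; DMSO compounds pin-transferred, 217-fold dilution; 16 h, 37C/5% CO2; CCF4-AM 2 h RT; CellTiter-Glo 30 min RT; luminescence.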

For assay [3], the target named is Cellular tumor antigen p53 (Homo sapiens) (UniProt P04637). The assay can be described thus: TOX21_p53_BLA_p5_ratio: Tox21 HCT-116 p53 Agonism Beta-lactamase Assay, Ratio, Phase 5 (AID 2283599). The procedure, abridged: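 HCT-116 cells carrying a p53-inducible beta-lactamase reporter were seeded at 4000 cells/well and dosed after 5 h with compound in DMSO (217-fold dilution). After 16 h at 37C, CCF4-AM substrate was added for 2 h, and the 460/530 nm emission ratio was scored as gain-of-signal versus DMSO.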
Cellular tumor antigen p53 (Homo sapiens), sequence (P04637 whole entry, looked up): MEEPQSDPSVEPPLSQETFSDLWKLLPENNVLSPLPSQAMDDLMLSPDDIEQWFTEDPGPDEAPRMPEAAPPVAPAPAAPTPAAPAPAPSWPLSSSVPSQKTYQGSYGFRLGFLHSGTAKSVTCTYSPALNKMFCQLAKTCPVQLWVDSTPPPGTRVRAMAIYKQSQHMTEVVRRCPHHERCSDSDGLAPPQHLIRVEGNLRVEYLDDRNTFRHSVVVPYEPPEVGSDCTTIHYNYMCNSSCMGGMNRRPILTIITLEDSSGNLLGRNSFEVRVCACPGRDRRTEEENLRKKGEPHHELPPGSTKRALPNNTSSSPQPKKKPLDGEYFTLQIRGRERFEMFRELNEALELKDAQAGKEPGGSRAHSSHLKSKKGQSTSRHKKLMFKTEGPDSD

Assay [4] has the same target. The assay can be described thus: TOX21_p53_BLA_p4_ratio: Tox21 HCT-116 p53 Agonism Beta-lactamase Assay, Ratio, Phase 4 (AID 2283601). The procedure, abridged: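 HCT116 cells carrying an inducible beta-lactamase reporter were plated at 4000 cells/well, rested 5 h, then exposed to compounds in DMSO (217-fold dilution) for 16 h at 37C. CCF4-AM substrate was loaded 2 h at room temperature; 460/530 nm emission ratio scored gain-of-signal versus DMSO.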

The structures appear in SMILES notation. Where “and” joins values, the source holds several entries; their conditions need not be identical. Equal values may be shown once. Results filed as inconclusive are left out. Some structures have more than one record in an assay (separate samples or runs), and their calls can disagree. Calls of active or inactive are those of the source. Rule for the calls: active = hit-call score of the fitted dose curve at least 0.9, where 1 is the maximum; inconclusive = response in the unintended direction; inactive = score below 0.9.

With `CCCCS(=O)(=O)Cl`, the compound was classed as inactive in assay [1] and in assay [2].

As to `CC(C=O)Cc1ccc2c(c1)OCO2` (stereo not given), the compound was classed as inactive in assay [1], in assay [3], in assay [2] and in assay [4].

For `C=CC(=O)NC(C)(C)CC(C)=O`, the call in assay [1] and in assay [2] was inactive.

As to `CCCCCCCCBr`, the outcome in assay [3] and in assay [2] was inactive.

On to `CN(C)[C@@H]1C(=O)C(C(N)=O)=C(O)[C@@]2(O)C(=O)C3=C(O)c4c(O)ccc(Cl)c4[C@@](C)(O)[C@H]3C[C@@H]12`, for which the outcome in assay [3] and in assay [2] was inactive.

Take `CCCCN(CCCCO)N=O`: the compound was called inactive in assay [1] and in assay [2].

For `C=CCCl`, in assay [3], the result was inactive.

In the case of `c1ccc2c(c1)Oc1ccccc1O2`, the result in assay [3] and in assay [2] was inactive.

With `O=c1oc2ccccc2c(O)c1C(CC(O)c1ccc(-c2ccc(Br)cc2)cc1)c1ccccc1` (stereo not given), the AC50 – broadly, the concentration giving half of the maximal activity seen – in assay [3] is 27.2 µM (active) and 14.3 µM (active); in assay [2], 19.3 µM (active); in assay [4], 20.4 µM (active). Besides, the call in assay [2] and in assay [4] was inactive.

As for `Nc1nc(=S)[nH][nH]1`, the outcome in assay [3] and in assay [2] was inactive.

As to `O=C=Nc1ccc(Cl)cc1`, the result in assay [1], in assay [3], in assay [2] and in assay [4] was inactive.

With `O=C1C[C@@H]2OCC=C3CN4CC[C@]56c7ccccc7N1[C@H]5[C@H]2[C@H]3C[C@H]46`, the outcome in assay [3], in assay [2] and in assay [4] was inactive.

In the case of `CC(C)C(C)(N)C#N` (stereo not given), the compound was called inactive in assay [1], in assay [3] and in assay [4].

With `CCC[N+](CCC)(CCC)CCC`, the outcome in assay [3] was inactive.

As to `O=[N+]([O-])c1ccc(Nc2ccccc2)cc1`, the AC50 was 52.5 µM (active) and 84.9 µM (active) in assay [3]; 66.3 µM (active) in assay [2]; 43.1 µM (active) in assay [4]. Further, the result in assay [2] and in assay [4] was inactive.

With `CCOC(=O)OC1=C(c2cc(C)ccc2C)C(=O)NC12CCC(OC)CC2` (stereo not given), the call in assay [1] and in assay [2] was inactive. Further, the concentration at half-maximal activity (AC50) in assay [3] was 26.3 µM (active); in assay [4], 54.7 µM (active).

Take `O=NN1CCOCC1`: the outcome in assay [1], in assay [3] and in assay [4] was inactive.

Turning to `OCCCCO`, the compound was classed as inactive in assay [1], in assay [3], in assay [2] and in assay [4].

Consider `O=C1c2ccccc2C(=O)C1C(=O)C(c1ccccc1)c1ccc(Cl)cc1` (stereo not given), for which, in assay [1], the half-maximal activity concentration (AC50) is 37.3 µM (active). For the same compound, the outcome in assay [3], in assay [2] and in assay [4] was inactive.

`O=[N+]([O-])c1cccc2ccccc12`: the result in assay [1], in assay [3] and in assay [4] was inactive.

As for `Cl[C@H]1OCCO[C@@H]1Cl`, the call in assay [1], in assay [3] and in assay [4] was inactive.

`OCC(c1ccc(Cl)cc1)c1ccc(Cl)cc1`: the concentration at half-maximal activity (AC50) in assay [1] is 71.1 µM (active); in assay [3], 86.8 µM (active); in assay [2], 70.4 µM (active); in assay [4] it was 85.2 µM (active).

In the case of `Cc1ccccc1OP(=O)(Oc1ccccc1C)Oc1ccccc1C`, the compound was classed as inactive in assay [1], in assay [3] and in assay [4].

Regarding `COCCl`, the compound was called inactive in assay [1], in assay [2] and in assay [4].

`O=c1[nH]c2ccccc2n1C1CCN(CCCC(c2ccc(F)cc2)c2ccc(F)cc2)CC1`: the AC50 in assay [1] is 14.6 µM (active) and 11.3 µM (active); in assay [3], 84.6 µM (active) and 43.2 µM (active); in assay [2], 75.5 µM (active) and 31.9 µM (active); in assay [4], 19.8 µM (active). The result in assay [4] was inactive.

With `OC(c1ccc(Cl)cc1)(c1ccc(Cl)cc1)c1cccnc1`, the AC50 in assay [3] was 72.5 µM (active); in assay [4], 70.9 µM (active). Besides, the call in assay [2] was inactive.

On to `CCOC(=O)CCN(SN(C)C(=O)Oc1cccc2c1OC(C)(C)C2)C(C)C`, for which the outcome in assay [3], in assay [2] and in assay [4] was inactive.

Take `Cc1cc(SCc2sc(-c3ccc(C(F)(F)F)c(F)c3)nc2C)ccc1OCC(=O)O`: the figures for the AC50 in assay [3], in assay [2] and in assay [4] were 70.2 µM (active), 40.6 µM (active) and 54.2 µM (active), respectively.

Regarding `CCCCC(CC)C(=O)Cl` (stereo not given), the outcome in assay [3], in assay [2] and in assay [4] was inactive.

Turning to `BrCc1ccc(Br)cc1`, the result in assay [3], in assay [2] and in assay [4] was inactive.

As to `O=S1OC[C@@H]2[C@H](CO1)[C@]1(Cl)C(Cl)=C(Cl)[C@@]2(Cl)C1(Cl)Cl` (stereo not given in full), the result in assay [3], in assay [2] and in assay [4] was inactive.

Take `O=NN1CCCCCCC1`: the outcome in assay [3], in assay [2] and in assay [4] was inactive.

On to `O=C(NC(=O)c1c(F)cccc1F)Nc1cc(Cl)c(OC(F)(F)C(F)C(F)(F)F)cc1Cl` (stereo not given), for which the outcome in assay [3], in assay [2] and in assay [4] was inactive.

With `CC(c1ccc(O)cc1)c1ccc(O)cc1`, the outcome in assay [3], in assay [2] and in assay [4] was inactive.

On to `CC(C)[C@H](C(=O)OC(C#N)c1cccc(Oc2ccccc2)c1)c1ccc(OC(F)F)cc1` (stereo not given in full), for which the result in assay [3], in assay [2] and in assay [4] was inactive.

Consider `CCOC(=O)C(SP(=S)(OC)OC)c1ccccc1` (stereo not given), for which the result in assay [3], in assay [2] and in assay [4] was inactive.

Regarding `N#CCC#N`, the outcome in assay [3], in assay [2] and in assay [4] was inactive.

Turning to `OC[P+](CO)(CO)CO`, the outcome in assay [3] and in assay [4] was inactive.

Take `O=C(CBr)c1ccc(O)cc1`: the outcome in assay [3], in assay [2] and in assay [4] was inactive.

With `CC(C)(C)c1cc([N+](=O)[O-])cc(C(C)(C)C)c1O`, the outcome in assay [3] and in assay [2] was inactive. Also, the AC50 in assay [4] was 46.1 µM (active).

Regarding `O=[N+]([O-])c1c2ccccc2cc2ccccc12`, the result in assay [3], in assay [2] and in assay [4] was inactive.

With `CC(C)(C#N)N=NC(C)(C)C#N`, the result in assay [3], in assay [2] and in assay [4] was inactive.

On to `CCCCCCCCCCCCCCC(Br)C(=O)O` (stereo not given), for which the results for the AC50 in assay [3] and in assay [2] were 70.6 µM (active) and 70.3 µM (active), respectively. In addition, in assay [4], the result was inactive.

`CCOP(=O)(OCC)OC(=CCl)c1ccc(Cl)cc1Cl`: the result in assay [3], in assay [2] and in assay [4] was inactive.

As to `Clc1cc(C(Cl)(Cl)Cl)cnc1Cl`, the result in assay [3], in assay [2] and in assay [4] was inactive.
